Screening results from PubChem BioAssay.
HEK293 viab = GF-AFC viability counterscreen for inhibitors of alpha-synuclein gene (SNCA) expression; HEK-293-SNCA-luc viability, GF-AFC fluorescence, 24 h; Potency, µM (series often up to 57.1 µM), for inactives: at the top dose activity change, negative = cytotoxicity, most hits filed as cytotoxic; actives 0.12% (n = 150,000);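 also: potency is read from the fitted curve at half-maximal effect; 0% = DMSO-treated cells and -100% = medium-only wells without cells; nearly all actives have a fitted effect of over 30% in size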
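Cytotoxicity counterscreen: after 24 h compound treatment of genome-edited SNCA-luciferase HEK-293 cells, live-cell protease substrate GF-AFC read by fluorescence after 30 min; activity scaled between DMSO (0%) and medium-only (-100%), curves Hill-fitted.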
SNCA expr inhib = Primary qHTS assay for inhibitors of alpha-synuclein gene (SNCA) expression; HEK-293 SNCA-luciferase knock-in, luminescence, 24 h; Potency, µM (series often up to 57.2 µM), for the others: at the top dose activity change, negative = inhibition, most hits filed as inhibitors; actives 0.17% (n = 140,000); AID 1671194, 2021;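 also: potency is read from the fitted curve at half-maximal effect; plate controls were DMSO cells for no effect and cell-free wells for full effect; nearly all actives have a fitted effect of over 45% in size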
KDM5B inhibitor = Primary screen for KDM5B Histone Demethylases FDH-coupled qHTS. KDM5B demethylase, FDH-coupled NADH fluorescence (FDH is formaldehyde dehydrogenase). AID 1347165, 2019. Lysine-specific demethylase 5B (Homo sapiens), Q9UGL1. actives 2.6% (n = 220,000). Potency, µM (top dose mostly 57.7 µM), most hits filed as inhibitors; also: potency is read from the fitted curve at half-maximal effect; 0% is about no effect; nearly all actives have a fitted effect of over 70% in size
Target sequence (Q9UGL1 whole entry, looked up): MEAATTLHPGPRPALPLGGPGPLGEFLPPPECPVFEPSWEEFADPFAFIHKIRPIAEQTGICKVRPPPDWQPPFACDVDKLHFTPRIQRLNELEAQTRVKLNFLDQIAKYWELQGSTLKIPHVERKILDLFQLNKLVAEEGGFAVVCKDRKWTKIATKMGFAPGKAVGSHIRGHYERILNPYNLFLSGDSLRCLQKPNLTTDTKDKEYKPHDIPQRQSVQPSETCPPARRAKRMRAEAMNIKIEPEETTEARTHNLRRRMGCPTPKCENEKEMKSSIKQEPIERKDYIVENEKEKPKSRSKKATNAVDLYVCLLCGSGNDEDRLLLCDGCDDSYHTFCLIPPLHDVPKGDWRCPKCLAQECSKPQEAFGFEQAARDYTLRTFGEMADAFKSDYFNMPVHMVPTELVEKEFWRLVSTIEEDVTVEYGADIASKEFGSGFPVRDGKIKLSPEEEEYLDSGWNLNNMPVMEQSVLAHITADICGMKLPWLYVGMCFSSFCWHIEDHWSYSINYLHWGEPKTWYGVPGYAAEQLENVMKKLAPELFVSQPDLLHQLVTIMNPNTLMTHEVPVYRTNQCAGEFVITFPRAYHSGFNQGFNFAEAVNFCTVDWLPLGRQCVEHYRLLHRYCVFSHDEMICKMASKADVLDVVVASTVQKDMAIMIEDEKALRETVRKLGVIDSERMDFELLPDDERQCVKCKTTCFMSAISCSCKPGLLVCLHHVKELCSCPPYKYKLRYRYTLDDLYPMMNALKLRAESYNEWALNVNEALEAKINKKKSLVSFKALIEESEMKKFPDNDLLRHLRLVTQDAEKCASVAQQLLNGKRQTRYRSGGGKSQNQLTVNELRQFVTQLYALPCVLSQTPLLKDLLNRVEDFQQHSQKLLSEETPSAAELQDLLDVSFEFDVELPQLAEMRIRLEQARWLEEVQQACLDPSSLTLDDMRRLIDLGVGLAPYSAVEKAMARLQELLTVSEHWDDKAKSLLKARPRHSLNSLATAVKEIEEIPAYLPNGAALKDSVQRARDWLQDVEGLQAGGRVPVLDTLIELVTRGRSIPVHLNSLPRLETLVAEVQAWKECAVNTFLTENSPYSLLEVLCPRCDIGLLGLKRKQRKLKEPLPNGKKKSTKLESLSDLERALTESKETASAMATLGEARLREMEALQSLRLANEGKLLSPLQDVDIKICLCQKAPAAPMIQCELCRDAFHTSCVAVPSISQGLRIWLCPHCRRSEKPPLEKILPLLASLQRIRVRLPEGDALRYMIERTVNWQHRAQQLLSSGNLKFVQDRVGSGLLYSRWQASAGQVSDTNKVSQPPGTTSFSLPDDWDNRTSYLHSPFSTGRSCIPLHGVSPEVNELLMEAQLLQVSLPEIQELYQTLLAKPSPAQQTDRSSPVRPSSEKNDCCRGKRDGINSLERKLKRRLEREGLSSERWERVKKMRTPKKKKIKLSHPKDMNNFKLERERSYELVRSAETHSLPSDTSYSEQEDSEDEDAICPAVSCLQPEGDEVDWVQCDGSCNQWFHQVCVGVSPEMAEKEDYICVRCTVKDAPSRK
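Inhibition is measured as reduced NADH fluorescence generation from FDH coupling to formaldehyde release. Truncated KDM5BΔAP at 200 nM final acts on H3K4me3 peptide (12.5 µM in substrate mix) in pH 7.5 HEPES buffer with Tween-20, 30 min, room temperature.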
IP6K1 inhibitor = Primary qHTS assay for small molecule inhibitors of Inositol hexaphosphate kinase 1 (IP6K1); IP6K1 kinase, ADP-Glo luminescence, 2 h; stronger effect = lower value; activity change, % (series mostly up to about 58 µM); actives 0.81% (n = 140,000); AID 1645851, 2021; in the data active = activity change below about -25%; also: % is scaled to controls: 0 for no effect and ±100 for the full control effect
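ADP-Glo luminescence measures ADP made by human IP6K1 during a 2 h RT reaction with ATP/IP6 (mix at 1.3 mM/130 uM); top library doses 57.5 and 19.1 uM final.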
Numbers without * were called inactive; i = inactive; ? = inconclusive; . = no result shown; ! = not confirmed by another sample; [ ] = another dose, or the depositor's remark. An excerpt weighted towards active compounds, which were near 2.9% of everything screened. Unless noted, calls follow the shape of the dose curve; as a rule, active = well fitted curve in the direction sought with a large enough effect; inconclusive = small, poorly fitted or top-dose-only effect, or another doubt; inactive = no such curve, though single readings can be large; an effect the other way counts as inactive or inconclusive.

SMILES	HEK293 viab	SNCA expr inhib	KDM5B inhibitor	IP6K1 inhibitor
Cc1ccccc1-c1ccc2n(c1=O)C[C@H]1C[C@@H]2CN(C(=O)Nc2ccc(Cl)cc2)C1	-7.2%[87.6 µM]	-25.5%[87.6 µM]	31.6µM*	-4.2
Cc1ccccc1-c1ccc2n(c1=O)C[C@H]1C[C@@H]2CN(C(=O)NC(C)C)C1	2.9%[87.6 µM]	-20.2%[87.6 µM]	35.5µM*	1.3
COc1ccccc1NC(=O)N1C[C@@H]2C[C@H](C1)c1ccc(-c3ccccc3C)c(=O)n1C2	-14.7%[87.6 µM]	11.1%[87.6 µM]	?	15.5
CCNC(=O)NC[C@H]1C[C@@H]2CCN1C[C@@H]2c1cc(-c2ccccc2)nc(C)n1	-14.3%[87.6 µM]	-1.6%[87.6 µM]	?	24.6
Cc1cccc(CN2CC=C(c3noc(CCC(=O)Nc4ccc(C)c(F)c4)n3)CC2)c1	-16.1%	7.0%	i	6.8
CC(=O)Nc1ccc(S(=O)(=O)NC[C@H]2C[C@@H]3CCN2C[C@@H]3c2cc(-c3ccco3)nc(C)n2)cc1	2.8%	-3.0%	31.6µM*	1.9
O=C(c1ccccc1)N1C[C@@H]2C[C@H](C1)c1c(-c3cncnc3)ccc(=O)n1C2	-0.4%[87.6 µM]	-19.2%[87.6 µM]	?	-5.1
CCNC(=O)NC[C@H]1C[C@@H]2CCN1C[C@@H]2c1cc(-c2ccc(OC)c(OC)c2)nc(C)n1	3.1%	2.9%	17.8µM*	-10.4
Cn1ccnc1CN1C(=O)NC2(CCNCC2)C1=O	-2.7%	8.3%	i	2.6
COc1ccc(C(C#N)C(C)=O)cc1OC (stereo not given)	.	.	i	.
COc1ccc(-c2cc([C@H]3CN4CC[C@H]3C[C@@H]4COC(=O)NC3CCCCC3)nc(C)n2)cc1	-0.2%	0.6%	i	9.0
Cn1c(O)c(C(=Nc2ccc(F)cc2)c2ccccc2Cl)c(=O)n(C)c1=O	.	.	i	.
COc1cc2c(cc1OCC1CC1)NC(=O)C21CCN(c2nccc(C(F)(F)F)n2)CC1	0.2%	?	22.4µM*	-16.9
O=[S+]1([O-])NC2(CCN(Cc3ccncc3)C2)COc2ccncc21 (stereo not given)	-1.3%	3.9%	39.8µM*	1.8
CC(=O)Nc1ccc(S(=O)(=O)NC[C@H]2C[C@@H]3CCN2C[C@@H]3c2cc(-c3ccc(N(C)C)cc3)nc(C)n2)cc1	-12.2%	-21.1%	20µM*	7.8
Cc1ccc2c(c1)C(Cc1nc3ccccc3c(=O)n1-c1ccc(Br)cc1)C(=O)N2 (stereo not given)	?	?	?	-5.3
Cc1nc(-c2ccc(C(F)(F)F)cc2)cc([C@H]2CN3CC[C@H]2C[C@@H]3CNC(=O)CCCC(=O)O)n1	5.1%	-25.2%	i	2.9
COc1cccc(N2CC3CCC(C2)N3CC(F)(F)F)n1	-6.1%	-2.9%	100µM*	5.1
COc1cc2c(cc1Oc1ccccc1)NC(=O)C21CCN(C(=O)c2cnccn2)CC1	-5.7%[87.6 µM]	-2.0%[87.6 µM]	i	-14.5
Cc1nc(-c2cccs2)cc([C@H]2CN3CC[C@H]2C[C@@H]3CO)n1	-24.8%[87.6 µM]	3.55µM*	35.5µM*	8.0
CC(C)C(C(=O)O)c1ccc(Cl)cc1 (stereo not given)	.	.	i	.
CCCS(=O)(=O)NC[C@H]1C[C@@H]2CCN1C[C@@H]2c1cc(-c2ccc(OC)c(OC)c2)nc(C)n1	-4.9%	-9.5%	25.1µM*	8.7
O=[S+]1([O-])NC2(CCN(Cc3cccnc3)C2)COc2ccncc21 (stereo not given)	3.5%	-11.5%	i	2.0
Cc1nc(-c2cccs2)cc([C@H]2CN3CC[C@H]2C[C@@H]3CNC(=O)C(C)(C)C)n1	8.1%[87.6 µM]	-27.1%[87.6 µM]	?	23.2
COc1ccc(C(=O)N2[C@H]3CC[C@@H]2c2cnc(-c4ccc(F)cc4)nc2C3)c(OC)c1	3.8%	-25.9%	i	0.3
SMILES	HEK293 viab	SNCA expr inhib	KDM5B inhibitor	IP6K1 inhibitor
COc1cc2c(cc1CCc1ccccc1)N([S+](=O)([O-])c1ccc3c(c1)CCO3)CC21CCN(C(C)=O)CC1	-9.2%	?	28.2µM*	-4.3
COc1cc2c(cc1OCc1ccccc1)NC(=O)C21CCN(c2ncc(F)cn2)CC1	-20.7%[87.6 µM]	-2.9%[87.6 µM]	31.6µM*	-16.8
COCCC(=O)Nc1ccc2n(c1=O)C[C@H]1C[C@@H]2CN(CCCc2ccccc2)C1	1.8%[87.6 µM]	-19.5%[87.6 µM]	31.6µM*	-2.3
O=C(c1ccccc1)N1C[C@@H]2C[C@H](C1)c1ccc(-c3cncnc3)c(=O)n1C2	-0.2%[87.6 µM]	1.0%[87.6 µM]	39.8µM*	-6.2
COc1cc2c(cc1Oc1ccccc1)NC(=O)C21CCN(c2nc(C)cc(C)n2)CC1	-19.3%[87.6 µM]	?	?	-19.3
COc1cc2c(cc1OCc1ccncc1)NC(=O)C21CCN(Cc2ccccc2)CC1	-11.1%[87.6 µM]	-18.9%[87.6 µM]	i	-22.1
CN(C)CC(=O)Nc1ccc2n(c1=O)C[C@H]1C[C@@H]2CN(C(=O)c2ccc(F)cc2)C1	3.4%[87.6 µM]	-11.8%[87.6 µM]	i	-4.9
FC(F)(F)CN1C2CCC1CN(c1cnc3ccccc3c1)C2	-4.6%	3.4%	100µM*	3.7
COc1ccc(-c2cc([C@H]3CN4CC[C@H]3C[C@@H]4CNC(=O)c3cccs3)nc(C)n2)cc1OC	0.0%	31.5%	28.2µM*	10.2
COc1ccc(NC(=O)CCc2nc(C3=CCN(Cc4cccc(Cl)c4)CC3)no2)cc1OC	-9.9%	?	?	-0.8
COc1cc2c(cc1Oc1ccccc1)NC(=O)C21CCN(c2ncc(F)cn2)CC1	-9.5%[87.6 µM]	?	31.6µM*	-21.1
O=C(c1ccc(F)cc1)N1C[C@@H]2C[C@H](C1)c1ccc(-c3cncnc3)c(=O)n1C2	1.6%[87.6 µM]	21.8%[87.6 µM]	39.8µM*	0.1
COc1ccc(-c2cc([C@H]3CN4CC[C@H]3C[C@@H]4CN)nc(C)n2)cc1OC	?	5.0%[87.6 µM]	39.8µM*	5.6
COc1cc2c(cc1Oc1ccccc1)NC(=O)C21CCN(c2cnccn2)CC1	-10.4%[87.6 µM]	-30.0%[87.6 µM]	31.6µM*	-15.9
CCC(CC)c1cc([C@H]2CN3CC[C@H]2C[C@@H]3CNC(=O)C2CC2)nc(-c2ccncc2)n1	-0.7%[87.6 µM]	14.4%[87.6 µM]	i	13.0
Cc1nc(-c2cccs2)cc([C@H]2CN3CC[C@H]2C[C@@H]3CNC(=O)c2ccc(C(F)(F)F)cc2)n1	-6.9%	-30.8%	i	5.2
CC(=O)OC1CCC2(C=O)[C@H]3CCC4(C)C(C5=CC(=O)OC5)CCC4(O)[C@@H]3CCC2(O)C1 (stereo not given in full)	.	.	i	.
COc1ccc(-c2cc([C@H]3CN4CC[C@H]3C[C@@H]4CNC(=O)CSCC(=O)O)nc(C)n2)cc1OC	-17.9%	12.8%	31.6µM*	-3.5
O=c1oc2ccccc2c(O)c1Cc1c(O)c2ccccc2oc1=O	-10.6%[23.9 µM]	-1.9%[25.6 µM]	.	-25.1*
Cc1[nH]nc2ccc(-c3cncc(OC[C@@H](N)Cc4c[nH]c5ccccc45)c3)cc12	19.2µM*!	0.108µM*	.	4.6
CC(C)NC(=O)N1C[C@@H]2C[C@H](C1)c1c(-c3ccccc3F)ccc(=O)n1C2	4.0%[87.6 µM]	7.2%[87.6 µM]	i	13.9
